Assay results taken from PubChem BioAssay (Tox21).
Results filed as inconclusive are left out. Entries that show only a call come without a potency. The source made the active and inactive calls. Unless noted, the call rests on the fitted dose curve; in most records, active means well fitted curve in the direction sought with a large enough effect in the repeat runs; inconclusive means weak or mixed curves; inactive means no such curve, though single readings can be large; an effect the other way counts as inactive or inconclusive.

Experiments:
[1] = qHTS assay to identify small molecule antagonists of the glucocorticoid receptor (GR) signaling pathway - cell viability counter screen (AID 720693); further: nearly all actives have a fitted effect of over 55% in size
[2] = qHTS assay for identifying genotoxic compounds that show differential cytotoxicity against isogenic chicken DT40 cell lines with known DNA damage response pathways - wild type cell line (AID 743012); further: nearly all actives have a fitted effect of over 60% in size; further: potency means the concentration at half of the fitted maximal effect
Summary of the method: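 Parental DNA repair-proficient DT40 cells, 300 per well, were pre-incubated ~0.5 h at 37 C/5% CO2, pin-dosed with compounds in DMSO, then incubated 40 h. Viability was read as CellTiter-Glo luminescence after 30 min at room temperature.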

[3] = qHTS assay for identifying genotoxic compounds that show differential cytotoxicity against isogenic chicken DT40 cell lines with known DNA damage response pathways - Rev3 mutant cell line (AID 743014); further: nearly all actives have a fitted effect of over 55% in size; further: potency means the concentration at half of the fitted maximal effect
[4] = qHTS assay for identifying genotoxic compounds that show differential cytotoxicity against isogenic chicken DT40 cell lines with known DNA damage response pathways - Rad54/Ku70 mutant cell line (AID 743015); further: nearly all actives have a fitted effect of over 60% in size; further: potency means the concentration at half of the fitted maximal effect
[5] = qHTS assay to identify small molecule antagonists of the androgen receptor (AR) signaling pathway - cell viability counter screen (AID 743033; further: nearly all actives have a fitted effect of over 45% in size)
[6] = target: Androgen receptor (Homo sapiens) (UniProt P10275); assay: qHTS assay to identify small molecule agonists of the androgen receptor (AR) signaling pathway (AID 743036; active means well fitted activation curve with a large enough effect in the signal ratio in the repeat runs, with a control signal flat, not every such curve was filed as active; the % refers to the signal ratio)
Androgen receptor (Homo sapiens), sequence (P10275 whole entry, looked up): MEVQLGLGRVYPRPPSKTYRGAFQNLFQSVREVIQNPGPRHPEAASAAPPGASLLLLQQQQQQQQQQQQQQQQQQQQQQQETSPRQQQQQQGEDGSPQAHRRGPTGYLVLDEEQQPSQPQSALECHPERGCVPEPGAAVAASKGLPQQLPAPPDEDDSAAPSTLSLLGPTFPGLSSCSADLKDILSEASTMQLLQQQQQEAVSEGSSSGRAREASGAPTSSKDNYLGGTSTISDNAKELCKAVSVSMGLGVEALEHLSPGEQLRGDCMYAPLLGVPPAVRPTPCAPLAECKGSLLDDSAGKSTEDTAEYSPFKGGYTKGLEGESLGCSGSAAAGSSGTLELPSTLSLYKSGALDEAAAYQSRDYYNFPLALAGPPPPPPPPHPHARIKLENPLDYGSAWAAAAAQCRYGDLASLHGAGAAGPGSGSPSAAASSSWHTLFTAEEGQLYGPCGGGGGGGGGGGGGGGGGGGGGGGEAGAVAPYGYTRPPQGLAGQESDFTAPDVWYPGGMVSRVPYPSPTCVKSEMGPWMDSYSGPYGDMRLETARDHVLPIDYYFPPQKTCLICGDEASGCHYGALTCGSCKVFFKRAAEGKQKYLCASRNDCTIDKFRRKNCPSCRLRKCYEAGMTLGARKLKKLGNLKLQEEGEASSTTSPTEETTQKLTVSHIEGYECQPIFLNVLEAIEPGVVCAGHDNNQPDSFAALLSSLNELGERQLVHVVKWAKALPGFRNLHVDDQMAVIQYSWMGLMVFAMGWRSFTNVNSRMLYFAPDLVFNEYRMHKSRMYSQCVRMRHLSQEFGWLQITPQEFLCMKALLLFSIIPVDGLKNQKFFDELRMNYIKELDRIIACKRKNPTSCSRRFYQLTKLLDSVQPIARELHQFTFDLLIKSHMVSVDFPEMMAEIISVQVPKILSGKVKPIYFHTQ
Summary of the method: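 In this Tox21 qHTS, 2,000 HEK293 AR-bla cells per well were incubated with compounds for 16 h at 37C and 5% CO2. Fluorescence intensity was recorded 2 h after adding LiveBLAzer B/G FRET substrate at room temperature.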

[7] = target: Androgen receptor (Homo sapiens) (UniProt P10275); assay: qHTS assay to identify small molecule agonists of the androgen receptor (AR) signaling pathway using the MDA cell line (AID 743040; further: nearly all actives have a fitted effect of over 20% in size)
Summary of the method: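 After a 5 h incubation at 37C and 0% CO2, MDA-kb2 reporter cells were dosed with compounds in DMSO and kept 16 h under the same conditions. Luciferase activity was then read as luminescence with ONE-Glo.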

[8] = qHTS assay to identify small molecule antagonists of the androgen receptor (AR) signaling pathway using the MDA cell line - cell viability counter screen (AID 743041; further: nearly all actives have a fitted effect of over 45% in size)
Summary of the method: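 R1881-driven MDA-kb2 AR-luc cells, 3,000/well, were dosed with library compounds for 16 h; cell health came from CellTiter-Fluor fluorescence in the reporter wells.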

[9] = target: Androgen receptor (Homo sapiens) (UniProt P10275); assay: qHTS assay to identify small molecule antagonists of the androgen receptor (AR) signaling pathway using the MDA cell line (AID 743042; further: nearly all actives have a fitted effect of over 55% in size)
Summary of the method: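 Antagonist mode: compounds plus R1881 agonist added to MDA-kb2 AR-luc cells, incubated 16 h at 37C. Luciferase reporter luminescence quantified, with multiplexed CellTiter-Fluor readout for cell viability.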

[10] = qHTS assay to identify small molecule antagonists of the thyroid receptor (TR) signaling pathway - cell viability counter screen (AID 743064); further: nearly all actives have a fitted effect of over 50% in size
Summary of the method: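 Counter screen for cytotoxicity: compound plus T3 (1 nM final) on GH3.TRE-Luc cells, 23.5 h at 37 °C, then fluorescence viability readout with CellTiter-Fluor.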

Compound | Potency [1] | Potency [2] | Potency [3] | Potency [4] | Potency [5] | outcome [6] | outcome [7] | Potency [8] | Potency [9] | Potency [10]
C[C@H](CN1CCOCC1)C(C(=O)N1CCCC1)(c1ccccc1)c1ccccc1 | inactive | 33.2 µM (active) | 37.3 µM (active) | 59.1 µM (active) | inactive | inactive | inactive | inactive | inactive | –
CCCCOC(C)=O | inactive | inactive | inactive | inactive | inactive | – | – | inactive | – | inactive
CC1NCCOC1c1ccccc1 (stereo unspecified) | inactive | inactive | inactive | inactive | inactive | – | – | inactive | – | inactive
CCSC(=O)Cl | inactive | inactive | inactive | inactive | inactive | – | – | inactive | inactive | inactive
CCN(CCO)CCn1c(Cc2ccccc2)nc2c1c(=O)n(C)c(=O)n2C | inactive | inactive | inactive | inactive | inactive | – | – | inactive | – | –
CNC(=O)NC(O)C(Cl)(Cl)Cl (stereo unspecified) | inactive | inactive | inactive | inactive | inactive | inactive | inactive | inactive | inactive | inactive
CCCN1CCC[C@@H]2Cc3nc(N)ncc3C[C@H]21 | inactive | inactive | inactive | inactive | inactive | – | – | inactive | – | inactive
CN(C)C(=O)Oc1cc(OC(=O)N(C)C)cc(C(O)CNC(C)(C)C)c1 (stereo unspecified) | inactive | inactive | inactive | inactive | inactive | inactive | inactive | inactive | inactive | inactive
C=CC(=O)OCCN(C)C | inactive | inactive | inactive | inactive | inactive | – | – | inactive | – | inactive
COc1cccc(C=O)c1 | inactive | inactive | inactive | inactive | inactive | – | – | inactive | – | inactive
Cl/C=C/CCl | inactive | inactive | inactive | inactive | inactive | – | – | inactive | – | inactive
CC1N=C(N)OC1c1ccccc1 (stereo unspecified) | inactive | inactive | inactive | inactive | inactive | – | – | inactive | – | inactive
CCOP(=S)(OCC)SCCl | inactive | inactive | inactive | inactive | inactive | inactive | inactive | – | inactive | inactive
O=c1[nH]c2ccccc2o1 | inactive | inactive | inactive | inactive | inactive | – | – | inactive | – | inactive
COc1ccc2c(C(=O)c3ccc(Cl)cc3)c(C)n(CC(=O)O)c2c1 | inactive | inactive | inactive | inactive | inactive | – | – | inactive | – | –
O=c1[nH]oc2c1CCNC2 | inactive | inactive | inactive | inactive | inactive | – | – | inactive | – | inactive
Clc1ccc(C(Cl)(Cl)Cl)cn1 | inactive | inactive | 61.1 µM (active) | inactive | inactive | inactive | inactive | – | inactive | inactive
CN(C)CCN(C)C | inactive | inactive | inactive | inactive | inactive | – | – | inactive | – | –
CCNP(=S)(OC)O/C(C)=C/C(=O)OC(C)C (stereo unspecified) | inactive | 61.1 µM (active) | 34.4 µM (active) | 54.5 µM (active) | inactive | – | – | – | – | –
CCOP(=O)(CN(CCO)CCO)OCC | inactive | inactive | inactive | inactive | inactive | – | – | inactive | – | inactive
Cc1ccc2cc(C)ccc2c1 | inactive | inactive | inactive | inactive | inactive | – | – | inactive | – | –
C[C@H](N)C(=O)c1ccccc1 | inactive | inactive | inactive | inactive | inactive | inactive | inactive | inactive | inactive | inactive
CCCC(C)C1(CC)C(=O)N=C(S)NC1=O (stereo unspecified) | inactive | inactive | inactive | inactive | inactive | – | – | inactive | – | inactive
O=[N+]([O-])c1cccc(CCl)c1 | inactive | inactive | inactive | inactive | inactive | – | – | inactive | – | inactive
O=CCCl | inactive | 19.3 µM (active) | 0.217 µM (active) | 27.3 µM (active) | inactive | – | – | inactive | – | inactive
Cc1ccc(-c2nc3ccc(C)cn3c2CC(=O)N(C)C)cc1 | inactive | inactive | inactive | inactive | inactive | – | – | inactive | – | inactive
C[N+]1(C)CCCCC1 | inactive | inactive | inactive | inactive | inactive | inactive | inactive | inactive | inactive | –
N[C@@H]1C[C@H]1c1ccccc1 | inactive | inactive | inactive | inactive | inactive | inactive | inactive | inactive | inactive | inactive
